Data published in PubChem BioAssay (NCATS).
Records with an inconclusive call do not appear. Values without a mark were called inactive. Activity calls are given as the source filed them. Calls follow the shape of the dose curve; as a rule, active = well fitted inhibition curve with a large enough effect; inconclusive = small, poorly fitted or top-dose-only effect; inactive = flat fitted curve, though single readings scatter.

Columns and labels:
[1] = Drug repurposing screens with cells derived from glioblastoma tumor samples (AID 1345199); details: GBM patient neurospheres viability, ATP luminescence, 48 h; also: nearly all actives have a fitted effect of over 40% in size
Method in brief: (§1)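 Primary testing used CD133+ neurospheres from four GBM patients, seven concentrations, 48 h exposure and ATP-based viability; confirmation added three slower-growing patient lines.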

astro = control astrocytes; assay: as above; details: viability, ATP luminescence, 48 h; series mostly up to 45.9 µM
Method in brief: as §1

[2] = at 45.9 µM (top of the series), tumour line B
[3] = at 45.9 µM (top of the series), tumour line D
[4] = at 46 µM (top of the series), tumour line A
[5] = at 46.1 µM (top of the series), tumour line C
% is scaled to controls: 0 for no effect and ±100 for the full control effect; potency is read from the fitted curve at half-maximal effect.

SMILES	activity, negative = cell killing [1, 2] [%]	activity, negative = cell killing [1, 3] [%]	activity, negative = cell killing [1, 4] [%]	activity, negative = cell killing [1, 5] [%]	Potency (astro)	Potency ([1]; tumour line A)	Potency ([1]; tumour line D)
CCN(CC)C(=S)S	-1.95	-9.18	-29.6	-13.5	inactive		
CC(C)c1nc(N(C)S(C)(=O)=O)nc(-c2ccc(F)cc2)c1/C=C/C(O)CC(O)CC(=O)O (stereo not given)	-27.3			-19	10 µM (active)	3.55 µM (active)	17.8 µM (active)
O=C1CCC(c2ccccc2)(C2CCN(Cc3ccccc3)CC2)C(=O)N1 (stereo not given)	-26.8	-22.6		-22.6	inactive	11.2 µM (active)	
CCC(=O)OC(OP(=O)(CCCCc1ccccc1)CC(=O)N1C[C@H](C2CCCCC2)C[C@H]1C(=O)O)C(C)C (stereo not given in full)	-7.98	-19.4	-12.6	-19	inactive		
CCCCC(O)c1ccccc1 (stereo not given)	-4.84	-15	-44.5	0.769	inactive		
NCC(O)CC(=O)O (stereo not given)	-5.1	-3.38	-5.53	12.2	inactive		
COc1ccc(C(=O)CCC(=O)O)c2ccccc12	0.841	1.24	-50.8	-26.3	inactive		
CN1c2c(nc(N)[nH]c2=O)NCC1CNc1ccc(C(=O)NC(CCC(=O)O)C(=O)O)cc1 (stereo not given)	-12	-5.57	-17.5	-2.53	inactive		
